Our source for the inhibition values is PubChem BioAssay AID777 (Sanford-Burnham Center for Chemical Genomics, 2007).

Hit rate of the full screen: of about 96,000 compounds, about 19,000 (20%) were called active. A selection follows. A number with no mark means an inactive call.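 The calls were made as follows: active = blocking of liver enzyme CYP2C9 beyond about 50% at 5 µM (limit read from the data); inactive = the rest.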

The target of this assay is Cytochrome P450 2C9 (Homo sapiens) (UniProt P11712). In words: blockers of cytochrome P450 2C9 activity – biochemical, luminescence, ADME assay, primary screen (AID 777). The settings on record: CYP2C9 Supersomes, luciferin-H conversion, at 5 µM, active compounds read high.
Sequence of Cytochrome P450 2C9 (Homo sapiens) (P11712 whole entry, looked up): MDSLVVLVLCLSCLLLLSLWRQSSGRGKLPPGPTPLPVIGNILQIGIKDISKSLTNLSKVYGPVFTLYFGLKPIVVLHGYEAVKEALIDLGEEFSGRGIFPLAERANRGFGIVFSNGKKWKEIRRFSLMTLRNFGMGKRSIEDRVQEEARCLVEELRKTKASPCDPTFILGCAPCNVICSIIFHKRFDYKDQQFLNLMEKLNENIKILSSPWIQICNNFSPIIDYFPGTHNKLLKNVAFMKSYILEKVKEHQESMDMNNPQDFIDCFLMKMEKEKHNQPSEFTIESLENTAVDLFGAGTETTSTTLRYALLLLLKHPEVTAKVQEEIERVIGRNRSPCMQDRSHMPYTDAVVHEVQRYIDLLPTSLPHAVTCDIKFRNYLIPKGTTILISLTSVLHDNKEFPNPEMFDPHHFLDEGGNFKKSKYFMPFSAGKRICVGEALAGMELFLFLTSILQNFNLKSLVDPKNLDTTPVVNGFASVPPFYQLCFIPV
Turning to `CCN(CC)c1ccc(C2C3CCCCC3(O)CCN2CC(=O)Nc2ccccc2)cc1` (stereo not drawn), the inhibition – broadly, the change of the read-out against control, counted positive when it falls – was 1.4%. The figure for `COc1ccc(C2CC(=O)C=C(NCC3CCCO3)C2)cc1` (stereo not drawn) is 9.3%. The figure for `CCOC(=O)c1cc2sccc2n1Cc1ccc(C#N)cc1` is 96.7% (active). On to `CCOC(=O)N1CCN(Cc2nc3c(c(=O)n(C)c(=O)n3C)n2Cc2ccccc2)CC1`, for which the inhibition was 9.9%. The figure for `Cc1cccc(-n2cnc(C(=O)Nc3cccnc3)c2)n1` is 88.2% (active); for `O=C(CN1CCOCC1)Nc1c(-c2ccccc2)c2cc(Br)ccc2[nH]c1=O` it is -15.8%; for `Cc1ccc(N2C(=O)S/C(=C/c3cn(C)c4ccccc34)C2=O)cc1` it is -33.6%.

`CCOC(=O)N1CCC(C(N)=O)CC1`: the inhibition is -7.1%. Then `CSCCC(NC(N)=O)C(=O)N(C)CC(=O)Nc1ccc(C)cc1` (stereo not drawn), with -21.5%; and `CCOC(=O)C1CCCN(Cc2nc(N)nc(Nc3ccc(C)cc3)n2)C1` (stereo not drawn), with 13.1%; and `ONC(=Nc1ccc(Cl)cc1)c1ccccc1Cl`, with 40.4%. The figure for `O=c1/c(=C/c2ccc(CNS(=O)(=O)c3ccccc3)o2)sc2n1CCN=2` is 71.2% (active); for `CCOc1cc(C(=S)N2CCOCC2)ccc1O` it is -10.2%; for `CCN1C(=O)/C(=C2\SC(N3CCCCC3)=NC2=O)c2ccccc21` it is -20.1%.

As to `Cn1c(CC(=O)Nc2ccccc2)nnc1SCC(=O)c1ccccc1`, the inhibition is 76.5% (active). Then `COc1cccc(CNc2nc3nc4c(c(=O)n3[nH]2)CCC4)c1`, with 15.1%; and `CSc1ccc(C#N)cc1NC(=O)c1ccc(Cl)cc1`, with 6.3%; and `Cc1ccc(S(=O)(=O)NC(C)C(=O)Nc2ccccc2C(=O)N2CCCC2)cc1` (stereo not drawn), with 44.1%. Take `N#Cc1ccc(CSc2nnc(-c3ccccn3)n2-c2ccc(Cl)cc2)cc1`: the inhibition was 7.5%. Then `Cn1c(=O)c(C(=O)Nc2ncccn2)c(O)c2ccccc21`, with -24.6%; and `CS(=O)(=O)N1CCN(C(=O)Cc2ccccc2)CC1`, with -5.4%; and `CC(C)=C(NC(=O)c1ccco1)C(=O)NCCc1nc2ccccc2[nH]1`, with -29.7%. The figure for `CCN(CC)S(=O)(=O)c1cc([N+](=O)[O-])ccc1NNC(=O)Nc1ccccc1` is 25.7%; for `CC1CCN(C(=O)CN(c2ccc(Oc3ccccc3)cc2)S(C)(=O)=O)CC1` it is 50.7% (active); for `Cc1ccc(C(=O)N2CCCCCC2)cc1Br` it is -23.3%. The figure for `Cc1ccc2nc(SCc3nnc(-c4ccccc4[N+](=O)[O-])o3)c(C#N)cc2c1` is 20%; for `Cn1c2c(c(=O)n(C)c1=O)[C@@H]1c3c(ccc4ccccc34)OC[C@@H]1CO2` it is 18.4%; for `N#C/C(=C(\O)CCl)c1nnc2n1CCCCC2` it is 3.8%. Consider `O=C1c2oc3ccccc3c(=O)c2C(c2cccc(O)c2)N1c1ccccn1` (stereo not drawn), for which the inhibition was 4.2%. The figure for `Cc1ccc2nc(NC3=NCN(CCc4ccccc4)CN3)nc(C)c2c1` is -5.5%; for `O=S(=O)(c1ccc(OCC(O)CN2CCN(c3ccccc3Cl)CC2)cc1)N1CCOCC1` (stereo not drawn) it is 28.3%; for `Cc1ccc(CCN2CC(C(=O)O)CC2=O)cc1` (stereo not drawn) it is 53.7% (active). `Cc1ccc2nc(S(=O)(=O)O)[nH]c2c1`: the inhibition was -11.8%. Then `O=C(CSCc1c(F)cccc1Cl)NCC1CCCO1` (stereo not drawn), with -7.5%; and `CCCCn1c(SCC(=O)NCC2CCCO2)nc2ccc(N3CCOCC3)cc2c1=O` (stereo not drawn), with 74.1% (active). Then `CCOc1ccc(NC(=O)Nc2ccc(N(C)C(C)=O)cc2)cc1`, with -6.3%; and `CC(CO)N1CCS(=O)(=O)CC1` (stereo not drawn), with -5.6%. Then `CCN=C1SC(CC(=O)Nc2ccc(C)cc2)C(=O)N1CC` (stereo not drawn), with -8.7%. Take `CCOC(=O)C1=C(CN2CCc3ccccc32)NC(=O)NC1c1cccc([N+](=O)[O-])c1` (stereo not drawn): the inhibition was 25.1%. The figure for `CC(C)CCNc1nc(N2CCCC2)c2c(c1C#N)CCN(C)C2` is 69.7% (active); for `CCN1CCN(C(=O)c2ccccc2N(C)S(=O)(=O)c2ccc(C)cc2)CC1` it is -1.6%. Then `Cc1noc(COc2ccccc2OCC(O)CNC(C)(C)C)n1` (stereo not drawn), with 26.1%. Then `O=c1[nH]c(-c2cccs2)nc2ccccc12`, with 3.1%; and `Cc1ccc(N2CCN(C3=NC(=O)/C(=C\c4cccs4)S3)CC2)cc1`, with -127%; and `Cc1ccccc1N/N=C/c1ccc(N2CCOCC2)cc1`, with -0.6%.

As for `COc1ccc(C(C(O)C(=O)c2c[nH]c3ccccc23)N2CCN(c3ccccc3)CC2)cc1` (stereo not drawn), the inhibition was 26.9%. The figure for `CCc1ccccc1N(CC(=O)NCCSCc1ccco1)S(C)(=O)=O` is 25.8%; for `CC(C)CCNC(=O)C(C)N(C(=O)Cn1nnc(-c2ccc(F)cc2)n1)C1CCCC1` (stereo not drawn) it is 77.2% (active). Turning to `Cc1ccc(-n2nc3c(c2NC(=O)c2ccc4c(c2)OCO4)CSC3)c(C)c1`, the inhibition is 1.1%.

For the molecule `O=C(c1ccc(O)cc1)c1ccc(C(=O)O)c(C(=O)O)c1`, the inhibition is -15.8%. Then `CC(C)C[C@@H](N)c1nnc(SCC(=O)c2ccc(Cl)cc2)o1`, with 49.8%; and `Cc1nn2c(c1-c1ccccc1)N=C(c1ccco1)CC2c1ccccc1` (stereo not drawn), with 63.5% (active). Then `COc1ccc2c(c1OC)C(=O)N(c1ncn[nH]1)C2`, with -23.9%; and `O=C(NC(Nc1nc2ccc([N+](=O)[O-])cc2s1)(C(F)(F)F)C(F)(F)F)c1ccccc1`, with 97.4% (active). Take `Cc1ccc2c(c1)c1ncnc(N3CCc4ccccc4C3)c1n2C`: the inhibition is 73% (active). The figure for `CCc1c(C)nc(N2CCN(Cc3ccccc3)CC2)[nH]c1=O` is 10.1%.

For the molecule `O=C(/C=C/c1ccccc1)c1ccoc1`, the inhibition was 15.1%. On to `Cc1ccc(-n2c(C)cc(/C=C(\C#N)C(=O)NCC3CCCO3)c2C)cc1` (stereo not drawn), for which the inhibition is 13.8%. Take `COc1ccccc1NC(=O)C1=C(C)Nc2nnnn2C1c1cccc(Br)c1` (stereo not drawn): the inhibition is 41%.

As to `CN(C(=O)c1ccccn1)c1nnc(-c2ccccn2)s1`, the inhibition was 2.1%. As for `Cc1ccc(S(=O)(=O)n2cnc3ccccc32)c(C)c1`, the inhibition is -7.6%. The figure for `COc1ccc2c(c1OC)C(=O)OC2c1c(O)nc(SC)n(-c2ccccc2)c1=O` (stereo not drawn) is -12.4%. Then `O=C(NCC1CCCO1)/C(=C\c1ccco1)NC(=O)c1ccccc1` (stereo not drawn), with -18.8%; and `CCOc1cccc(-n2nnnc2-c2ccc(OC)cc2)c1`, with 91.4% (active).

In the case of `CCN1C(=O)C(CC(=O)Nc2cc(C)ccc2C)SC1=Nc1ccc(S(N)(=O)=O)cc1` (stereo not drawn), the inhibition is 90.8% (active).

Consider `CCCn1nnnc1NC(=O)COc1ccc(Cl)cc1C`, for which the inhibition was 46.7%.

On to `COc1ccc(-n2c(Cc3cccn3C)nnc2SCC(=O)Nc2cc(C)cc(C)c2)cc1`, for which the inhibition was 28.5%. The figure for `COCc1cc(=O)[nH]c2cc(NC(=O)C(F)(F)F)c(C)cc12` is 13.9%.

Turning to `Fc1ccc(-n2c(Cc3ccccc3)nnc2SCc2nc(-c3ccc(Cl)cc3)no2)cc1`, the inhibition was 62.6% (active). The figure for `C[C@H](NC(=O)NCCc1ccccc1)C(=O)O` is 2.2%; for `CCOC(=O)c1nnn(-c2nonc2-n2cccc2)c1CN1CCOCC1` it is 16.6%. The figure for `CN1CCN(CC(=O)Nc2sc3c(c2C#N)CCC(C(C)(C)C)C3)CC1` (stereo not drawn) is 33.8%; for `COc1cc(C(=S)N2CCOCC2)cc(OC)c1OC(=O)c1cc([N+](=O)[O-])cc([N+](=O)[O-])c1` it is -5%. Then `O=S1(=O)CC(NCc2ccccc2)C(Nc2ccc(Cl)cc2)C1` (stereo not drawn), with 27.4%.

In the case of `CCCCN1C(=O)/C(=C2/C=CC=CN2C)SC1=S`, the inhibition is -5%.

`O=C(Nc1ccn(Cc2ccc(F)cc2)n1)c1ccncc1`: the inhibition is 92.9% (active). For the molecule `CCC1CCCCN1CCNC(=O)c1[nH]c(C)c(C(C)=O)c1C` (stereo not drawn), the inhibition is 9.6%. Then `COC(=O)C(C)Oc1ccc2c(-c3cccc([N+](=O)[O-])c3)cc(=O)oc2c1` (stereo not drawn), with 28.8%. The figure for `O=C(CSc1nc2ncccc2[nH]1)Nc1ccc2c(c1)OCCO2` is 95.5% (active). The figure for `O=C(Cc1ccc(F)cc1)NC1CCCC1` is -37.8%.

`CCOC(=O)Cc1csc(NC(NC(=O)OCC)(C(F)(F)F)C(F)(F)F)n1`: the inhibition was 22.3%. The figure for `CCc1nnc(NC(=O)CSc2nc3c(c(=O)n2-c2ccccc2OC)SCC3)s1` is 7.3%. Then `O=C(c1ccccc1)N1CCN(c2ccc([N+](=O)[O-])c(NCc3ccco3)c2)CC1`, with 87.1% (active); and `Cc1cc(NC(=O)Cn2nc(C(F)(F)F)c3c2CCCC3)no1`, with 14.9%; and `COC(=O)C1=C(C)Nc2ncnn2C1c1cccnc1` (stereo not drawn), with -19.5%. Then `COc1ccc(CCNC(=O)CSc2nc(C)nc3c2oc2ccccc23)cc1OC`, with 58% (active).

`CN(C(=O)C1CCOC1)c1nnc(-c2cccnc2)s1` (stereo not drawn): the inhibition is 0.8%. Regarding `C=CCSc1nc(Cc2ccc(Cl)cc2)nc2ccccc12`, the inhibition was 2.7%. In the case of `Cc1ccc(SCC2=NNC(=O)C2)cc1`, the inhibition was -7.3%. The figure for `CCOC(=O)C1=C(C)NC(C)=C(C(=O)OCC)C1c1ccccn1` is 94.2% (active); for `COc1ccc(N2C(=O)C3CCCN3C2c2cccc(OC)c2)cc1` (stereo not drawn) it is 16.3%; for `N#C/C(=C1/CCCN1)c1ccccn1` it is 7.3%. Then `CCC(C)(C)n1nnnc1C(c1ccccc1OC)N1CCSCC1` (stereo not drawn), with 17%; and `CC(=O)N1CCN(c2ccc(NCc3ccc(C(C)C)cc3)cc2)CC1`, with 37%. Then `N#CC(C(=O)c1ccc(S(=O)(=O)N2CCCCCC2)cc1)c1nc2ccccc2[nH]1` (stereo not drawn), with 67.8% (active); and `CC1=C(C(=O)Nc2ccc(Cl)cc2)C(c2ccco2)NC(=O)N1` (stereo not drawn), with 0.4%. Regarding `Cn1c(CO)cnc1SCc1ccccc1`, the inhibition was 3.4%. For the molecule `CCN(CC)Cc1cc(C(C)=O)ccc1O`, the inhibition was -7.4%. Turning to `COc1cccc(C2/C(=C(/O)c3ccncc3)C(=O)C(=O)N2CCCN(C)C)c1` (stereo not drawn), the inhibition was -17.5%. Then `O=C(CSc1nnnn1C1CCCC1)Nc1ccc2c(c1)OCCO2`, with 62.4% (active); and `COCCCNC(=O)Cn1cc(C(=O)C2CC2)c2ccccc21`, with 11.2%.

As for `CCN1C(=O)c2cccc3c(N)ccc1c23`, the inhibition was 7.7%.

For the molecule `CC(C)CCOc1ccc(C(=O)C[N+]2(C)CCOCC2)cc1`, the inhibition is 11%.
